Inconclusive results are not listed. The source made the active and inactive calls. Unless noted, calls come from the whole dose curve; as a rule, active = well fitted curve in the direction sought with a large enough effect in the repeat runs; inconclusive = weak or mixed curves; inactive = no such curve, though single readings can be large; an effect the other way counts as inactive or inconclusive.

A short description of experiment [1]: qHTS assay to identify small molecule antagonists of the glucocorticoid receptor (GR) signaling pathway - cell viability counter screen (AID 720693; note: nearly all actives have a fitted effect of over 55% in size; note: potency is the fitted concentration of half-maximal effect). (In general: Quantitative high-throughput screening tests each substance at several concentrations.)
Experiment [2] in a line: qHTS assay for identifying genotoxic compounds that show differential cytotoxicity against isogenic chicken DT40 cell lines with known DNA damage response pathways - wild type cell line (AID 743012). Note: nearly all actives have a fitted effect of over 60% in size. Note: potency is the fitted concentration of half-maximal effect. The method, boiled down: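 Wild type DT40, 300 cells/well, ~0.5 h settle at 37 C/5% CO2; compounds in DMSO added by pintool; 40 h at 37 C/5% CO2; CellTiter-Glo, 30 min RT; luminescence.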

Experiment [3] is described as follows: qHTS assay for identifying genotoxic compounds that show differential cytotoxicity against isogenic chicken DT40 cell lines with known DNA damage response pathways - Rad54/Ku70 mutant cell line (AID 743015). Note: nearly all actives have a fitted effect of over 60% in size. Note: potency is the fitted concentration of half-maximal effect.
Experiment [4] in a line: qHTS assay to identify small molecule antagonists of the androgen receptor (AR) signaling pathway - cell viability counter screen (AID 743033; note: nearly all actives have a fitted effect of over 45% in size).
Experiment [5] can be described thus: qHTS assay to identify small molecule antagonists of the androgen receptor (AR) signaling pathway using the MDA cell line - cell viability counter screen (AID 743041; note: nearly all actives have a fitted effect of over 45% in size). The method, boiled down: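 Cells were plated at 3,000 per well and left 5 h. Compounds in DMSO were then pinned in, followed by R1881. After 16 h at 37C, CellTiter-Fluor fluorescence gave viability.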

A short description of experiment [6]: qHTS assay for identifying genotoxic compounds that show differential cytotoxicity against isogenic chicken DT40 cell lines with known DNA damage response pathways - Rev3 mutant cell line (AID 743014). Note: nearly all actives have a fitted effect of over 55% in size. Note: potency is the fitted concentration of half-maximal effect.
Experiment [7] has as its target Androgen receptor (Homo sapiens) (UniProt P10275). Nature of the experiment: qHTS assay to identify small molecule antagonists of the androgen receptor (AR) signaling pathway (AID 743035; active = well fitted inhibition curve with a large enough effect in the signal ratio in the repeat runs, not every such curve was filed as active; the % refers to the signal ratio). In short, it runs like this: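 Fluorescence from a beta-lactamase FRET substrate (LiveBLAzer B/G, 2 h, room temperature) measured inhibition of R1881-stimulated signaling in GeneBLAzer AR-UAS-bla HEK293 cells exposed to compound for 16 h at 37C.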

Experiment [8] shares this target. Nature of the experiment: qHTS assay to identify small molecule agonists of the androgen receptor (AR) signaling pathway (AID 743036; active = well fitted activation curve with a large enough effect in the signal ratio in the repeat runs, with a control signal flat, not every such curve was filed as active; the % refers to the signal ratio). In short, it runs like this:
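Following a 4 h settling period, AR-UAS-bla HEK293 cells were dosed with compounds for 16 h at 37C. A 2 h room-temperature incubation with LiveBLAzer B/G FRET substrate preceded the fluorescence measurement.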

For experiment [9] the target is unchanged. The experiment can be described thus: qHTS assay to identify small molecule agonists of the androgen receptor (AR) signaling pathway using the MDA cell line (AID 743040; note: nearly all actives have a fitted effect of over 20% in size). The method, boiled down: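 Cells plated, 5 h at 37C/0% CO2; compound or DMSO pinned; 16 h at 37C; ONE-Glo added; luminescence measured after 30 min at room temperature. Reporter line: MDA-kb2 with MMTV-luciferase responsive to AR and GR.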

Experiment [10] has the same target. Nature of the experiment: qHTS assay to identify small molecule antagonists of the androgen receptor (AR) signaling pathway using the MDA cell line (AID 743042; note: nearly all actives have a fitted effect of over 55% in size). The method, boiled down:
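Antagonist mode: compounds plus R1881 agonist added to MDA-kb2 AR-luc cells, incubated 16 h at 37C. Luciferase reporter luminescence quantified, with multiplexed CellTiter-Fluor readout for cell viability.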

Chain of Androgen receptor (Homo sapiens) (P10275 whole entry, looked up): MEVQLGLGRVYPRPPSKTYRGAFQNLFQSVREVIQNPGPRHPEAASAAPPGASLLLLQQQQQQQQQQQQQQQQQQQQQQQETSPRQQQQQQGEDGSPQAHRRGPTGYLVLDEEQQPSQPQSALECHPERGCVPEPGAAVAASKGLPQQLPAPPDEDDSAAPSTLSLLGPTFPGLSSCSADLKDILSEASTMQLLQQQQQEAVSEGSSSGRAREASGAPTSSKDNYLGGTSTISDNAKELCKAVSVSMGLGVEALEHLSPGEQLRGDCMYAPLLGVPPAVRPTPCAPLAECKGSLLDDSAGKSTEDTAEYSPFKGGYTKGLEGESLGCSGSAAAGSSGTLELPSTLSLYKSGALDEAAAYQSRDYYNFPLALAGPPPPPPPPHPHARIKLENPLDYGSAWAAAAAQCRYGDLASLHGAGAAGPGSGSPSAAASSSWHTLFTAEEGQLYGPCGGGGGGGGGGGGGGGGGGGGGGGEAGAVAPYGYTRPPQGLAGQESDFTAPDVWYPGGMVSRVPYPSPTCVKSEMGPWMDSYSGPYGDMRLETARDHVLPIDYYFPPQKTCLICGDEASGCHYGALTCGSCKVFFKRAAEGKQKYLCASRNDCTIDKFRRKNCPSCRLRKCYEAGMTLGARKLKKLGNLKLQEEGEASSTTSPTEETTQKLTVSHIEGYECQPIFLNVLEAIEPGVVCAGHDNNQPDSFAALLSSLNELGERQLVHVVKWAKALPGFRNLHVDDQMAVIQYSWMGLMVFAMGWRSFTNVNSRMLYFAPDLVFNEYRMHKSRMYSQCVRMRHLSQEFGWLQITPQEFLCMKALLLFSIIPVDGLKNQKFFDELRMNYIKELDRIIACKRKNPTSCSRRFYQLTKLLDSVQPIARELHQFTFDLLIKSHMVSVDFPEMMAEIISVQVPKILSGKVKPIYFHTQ

In the case of `CC(=O)OCC(=O)[C@@]1(O)CC[C@H]2[C@@H]3CCC4=CC(=O)C=C[C@]4(C)[C@@]3(F)[C@@H](O)C[C@@]21C`, the Potency result in [1], in experiment [2], in experiment [3], in experiment [4] and in [5] was “inactive” in each case.

For the compound `Nc1ccc(F)cc1F`, the Potency entry in experiment [1], in experiment [2], in experiment [6], in experiment [4], in [7] and in experiment [5] was “inactive” each time. Also, the Potency result in experiment [10] is “inactive”. The compound was called inactive in [8] and in experiment [9].

On to `CCCCCCCCOCCCN`, for which the Potency entry in [1], in experiment [4], in experiment [7], in [5] and in experiment [10] was “inactive” each time. The Potency was 4.33 µM (active) in experiment [2] and 6.86 µM (active) in [6]. Moreover, the call in [9] was inactive.

For `CCC(C)C1N=C(C)C(C)S1` (stereo not given), the Potency entry in experiment [1], in experiment [2], in [6], in experiment [4] and in experiment [5] was “inactive” each time.

As to `CC(C)Cc1nccs1`, the Potency entry in [1], in [2], in experiment [6], in experiment [4] and in [5] was “inactive” throughout.

For the compound `Cc1cc(N)n(-c2ccccc2)n1`, the Potency entry in [1], in experiment [2], in experiment [3], in experiment [4] and in [5] was “inactive” throughout.

As for `Nc1cccc2c(=O)[nH][nH]c(=O)c12`, the Potency entry in experiment [1], in [2], in experiment [6], in experiment [4] and in experiment [5] was “inactive” throughout.

In the case of `COC(=O)c1cc(Cl)ccc1[N+](=O)[O-]`, the Potency result in experiment [1], in [2], in experiment [3], in experiment [4] and in experiment [5] was “inactive” throughout.

With `COc1ccc(/C=C/c2cc(OC)cc(=O)o2)cc1`, the Potency entry in experiment [1], in experiment [2], in [6], in experiment [4] and in [5] was “inactive” each time.

As to `O=S(=O)(O)c1cc(Cl)c(Cl)cc1Cl`, the Potency result in experiment [1], in experiment [2], in experiment [3], in experiment [4], in experiment [5] and in experiment [10] was “inactive” throughout. Besides, the compound was called inactive in experiment [8] and in experiment [9].

Regarding `CC(CN=Cc1ccccc1O)N=Cc1ccccc1O` (stereo not given), the Potency entry in experiment [1], in experiment [2], in experiment [3] and in [5] was “inactive” each time.

For the compound `NC(=O)c1cc[n+](CC2=C(C(=O)[O-])N3C(=O)[C@@H](NC(=O)Cc4cccs4)[C@H]3SC2)cc1`, the Potency entry in [1], in experiment [2], in [6] and in experiment [5] was “inactive” in each case.

Turning to `c1ccc(CN(Cc2ccccc2)Cc2ccccc2)cc1`, the Potency result in experiment [1], in [2], in experiment [3], in [4] and in experiment [5] was “inactive” each time.

For `O=Cc1ccc(Cl)c([N+](=O)[O-])c1`, the Potency entry in experiment [1] and in experiment [5] was “inactive” in each case. In addition, the Potency in experiment [2] and in experiment [6] was 4.33 µM (active) each time.

Turning to `CCCOC(C)=O`, the Potency result in experiment [1], in experiment [2], in experiment [6], in experiment [5] and in experiment [10] was “inactive” each time. The outcome in experiment [8] and in experiment [9] was inactive.

As for `CCOC(OCC)OCC`, the Potency result in experiment [1], in experiment [2], in [6], in experiment [4] and in experiment [5] was “inactive” each time.

Take `O=C(O)c1ccc2cc(O)ccc2c1`: the Potency entry in experiment [1], in experiment [2], in experiment [6], in experiment [4] and in experiment [5] was “inactive” in each case.

With `CC[C@H](NC(C)C)[C@H](O)c1ccc(O)c2[nH]c(=O)ccc12`, the Potency result in [1], in experiment [2], in experiment [6], in experiment [4], in experiment [7] and in [5] was “inactive” each time. In experiment [10], the Potency entry was “inactive”. Moreover, the result in [8] and in experiment [9] was inactive.

`CC(C)(C)NCC(O)COc1ccc(NC(=O)NC2CCCCC2)cc1` (stereo not given): the Potency entry in experiment [1], in experiment [4] and in [5] was “inactive” throughout. Also, the Potency is 29.8 µM (active) in experiment [2] and 26.6 µM (active) in experiment [3].

In the case of `C1CCN(CN2CCCCC2)CC1`, the Potency result in experiment [1], in [2], in [6], in [4] and in experiment [5] was “inactive” throughout.

For `Nc1ccccc1Nc1ccccc1`, the Potency in [1] was 55.1 µM (active); in experiment [2] it was 19.4 µM (active); in experiment [6] it was 8.66 µM (active). Besides, the Potency result in [4] and in experiment [5] was “inactive” throughout.

Turning to `FC1(F)C(F)(F)C(F)(F)C2(F)C(F)(C1(F)F)C(F)(F)C(F)(F)C1(F)C(F)(F)C(F)(F)C(F)(F)C(F)(F)C12F` (stereo not given), the Potency entry in experiment [1], in experiment [2], in experiment [6], in [4] and in [5] was “inactive” each time.

Regarding `CCc1cnc(C(=O)O)c(C(=O)O)c1`, the Potency result in experiment [1], in [2], in experiment [3], in [4] and in [5] was “inactive” throughout.

As for `Clc1cc(Cl)c2c(c1)N=C1CCCCCN1C2`, the Potency entry in [1], in experiment [4] and in [5] was “inactive” in each case. Moreover, the Potency was 13.3 µM (active) in experiment [2] and 8.41 µM (active) in experiment [6].

For the compound `Nc1ncnc2c1ncn2[C@@H]1O[C@H](CO)[C@@H](O)[C@H]1O`, the Potency result in experiment [1], in experiment [2], in [6] and in [5] was “inactive” throughout.

On to `CO[C@@H]1[C@@H](O[C@@H]2O[C@H](C)[C@@H](O[C@H]3C[C@@](C)(O)[C@@H](O)[C@H](C)O3)[C@H](N(C)C)[C@H]2O)[C@@H](CC=O)C[C@@H](C)[C@@H](O[C@@H]2CC[C@H](N(C)C)[C@@H](C)O2)/C=C/C=C/C[C@@H](C)OC(=O)C[C@H]1OC(C)=O`, for which the Potency entry in experiment [1], in experiment [4] and in experiment [5] was “inactive” throughout. Besides, the results for the Potency in experiment [2] and in experiment [6] were 8.41 µM (active) and 6.68 µM (active), respectively.

Regarding `O=C(OC1C[C@H]2CC[C@@H](C1)[N+]21CCCC1)C(O)(c1ccccc1)c1ccccc1` (stereo not given in full), the Potency result in experiment [1], in experiment [2], in [6], in experiment [4], in [5] and in experiment [10] was “inactive” in each case. Further, the call in [8] and in [9] was inactive.

These data come from PubChem BioAssay (Tox21).
